From PubChem
In the library only some 2.1% were active in any assay of this set; here they are far more common.
Abeta rescue: compounds reversing amyloid beta toxicity in yeast; yeast expressing A-beta42, growth rescue, OD600, 48 h; response scale: 0% DMSO, 100% iron-clioquinol control; Potency, µM (top dose mostly 46.1 µM), actives largely listed as activators; 0.063% of 410,000 active; AID 1347071; further: nearly all actives have a fitted effect of over 55% in size
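Yeast growth medium received pinned compounds, then yeast cells expressing toxic A-beta were added; plates incubated at 30 C for 48 hr. Growth read as absorbance at 600 nm, normalized to DMSO and equimolar FeCl3 plus clioquinol controls.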
FUS yeast rescue: rescues growth of FUS-expressing yeast. S. cerevisiae FUS-expressing, growth rescue, OD600, 24 h. Potency, µM (top dose mostly 76.6 µM), usual class: activators. 0.24% of 390,000 active;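 further: plate controls were DMSO vehicle for no effect and reference control for full effect; nearly all actives have a fitted effect of over 55% in size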
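Cultures pregrown in 2.5% raffinose medium are shifted to minimal medium containing 2% galactose to express toxic FUS. Compounds are tested at several concentrations. After 24hr at 30C, growth is quantified at 600 nm absorbance.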
TDP-43 yeast inh: TDP-43 toxicity inhibition in yeast; TDP-43 expressing yeast growth rescue, BacTiter-Glo, 24 h; Potency, µM (titrated, usually from 46.1 µM), for inactives: at the highest dose growth rescue (activation), hits mostly activators; 1.8% of 410,000 active; further: % of control where 0% means no effect; nearly all actives have a fitted effect of over 50% in size
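Yeast cells expressing TDP-43 under galactose induction are exposed to compounds for 24 hr at 30 deg C. BacTiter-Glo luminescence measures growth, so protective compounds score as activators.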
aSyn rescue: alpha-synuclein toxicity inhibition in yeast; Yeast expressing alpha-synuclein, growth rescue, BacTiter-Glo, 24 h; Potency, µM (doses to about 46.1 µM), for inactives: top-dose growth rescue (activation), most hits filed as activators; 0.14% of 370,000 active; further: % of control where 0% means no effect; nearly all actives have a fitted effect of over 65% in size
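Rescue of yeast growth: cells expressing toxic alpha-synuclein, induced in galactose at OD600 0.02, incubated with compound 24 h at 30 C. ATP luminescence quantified growth; inhibitors of toxicity appear as activators.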
Active calls of the source: *; i = inactive; u = inconclusive; x = not tested or not shown; [ ] = another dose, or the depositor's remark. The call rests on the fitted dose curve; in most records, active means well fitted curve in the direction sought with a large enough effect; inconclusive means small, poorly fitted or top-dose-only effect, or another doubt; inactive means no such curve, though single readings can be large; an effect the other way counts as inactive or inconclusive. Potency means the concentration at half of the fitted maximal effect.

SMILES | Abeta rescue | FUS yeast rescue | TDP-43 yeast inh | aSyn rescue
Cc1ccc(Cc2c[nH]c(=S)s2)cc1 | i | i | 11µM* | 1%
CCN(CC)CCCNC(=O)c1oc(=O)c2ccccc2c1-c1ccc(C)cc1 | x | i | x | x
CCc1ccc(OC(C)C(=O)N2CCC(c3nc4ccccc4o3)CC2)cc1 (stereo not drawn) | i | i | u | x
CCS(=O)(=O)c1ncc(Cl)c(C(=O)N2CCN(c3ccc(OC)cc3)CC2)n1 | i | i | 13µM* | x
CN(C(=O)COc1ccccc1C(=O)Nc1ccccc1)c1ccccc1 | x | x | x | -5%
CCCCN1CCN(C(=O)Cn2c(=O)c3ccccc3n(CC)c2=O)CC1 | x | i | x | x
Cc1nn(-c2ccccc2)c2c1N(CCCC(=O)NCc1ccc(N(C)C)cc1)C(=O)CS2 | i | i | 16% | x
CCN(CCO)c1ncnc2c1sc1nc(CC(C)C)c3c(c12)CC(C)(C)OC3 | i | u | 18µM* | 2%
O=c1[nH]c(=S)c2[nH]cnc2[nH]1 | x | x | x | -3%
CCOC(=O)Cn1nc(/C=C/c2ccc(C)cc2)ccc1=O | i[9.22 µM] | i | u | -11%
c1ccc2cc(Sc3ncnc4c3oc3ccccc34)ccc2c1 | i | i | 3% | -2%
COC(=O)[C@]12C[C@H](CC(=O)N3CCOCC3)C(=O)N(CCc3ccc(OC)c(OC)c3)C1=C[C@H](C(C)C)O[C@@H]2C1CC1 | x | i | x | x
CCCOC(=O)c1c(N)sc(C(=O)OCC)c1C | i | i | 7.9µM* | 4%
Cc1cc(OCC(=O)NNC(=O)c2cnccn2)cc(C)c1Cl | u | i | u | 18µM*
O=C(CCC1N=C2c3ccccc3N=C(SCc3ccc(F)cc3)N2C1=O)NC1CCCCC1 (stereo not drawn) | i | i | 12% | x
COc1ccc(-c2noc(CN(C(=O)C(C)Oc3ccc(C)cc3)C(C)C)n2)cc1 (stereo not drawn) | i | i | 35µM* | x
Cc1cccc(OCCCCn2c(C3CC(=O)N(c4ccc(C)cc4C)C3)nc3ccccc32)c1 (stereo not drawn) | i | u | 32µM* | x
COc1cc(NC(=O)c2cc(-c3ccccc3Cl)on2)cc(OC)c1OC | i | i | 16µM* | -26%
COc1cccc(N2CCN(C(=O)c3ccc(-c4ccccc4)cc3)CC2)c1 | i | u | 13µM* | 11%
COCCNC(=S)N1CCC2CC1c1cc(-c3ccc4c(c3)OCO4)ccc12 (stereo not drawn) | u | u | 22µM* | 23%
Cc1cccc(C)c1OCC(=O)Nc1ccc2c(c1)OCCO2 | i | i | 14µM* | 0%
COc1ccc(-n2c(COc3ccccc3)nnc2SCC(=O)Nc2ccc3c(c2)OCCO3)cc1 | x | i | x | x
Cc1ccn2c(C=O)c(-c3ccc(F)cc3)c(C=O)c2c1 | i | i | 20µM* | -8%
Cc1ccc2ccc3cc(C(=O)Nc4ccc(C)c(F)c4)nc3c2[nH]1 | i | i | 4µM* | -24%
N#CC(=C1C=CC(=NO)C(Cl)=C1)c1ccccc1 | i | i | 7.1µM* | -10%
SMILES | Abeta rescue | FUS yeast rescue | TDP-43 yeast inh | aSyn rescue
N#Cc1ccccc1N1CCN(S(=O)(=O)c2ccc3c(c2)CCC(=O)N3)CC1 | x | i | x | x
Cc1cc2c(NC3CCCCC3)ncnc2s1 | i | i | 11µM* | -11%
Cc1c(C(=S)Nc2ccccc2)cnn1-c1ccc([N+](=O)[O-])cc1 | i | x | 13µM* | 16%
CC1CCCN(CC(=O)N2c3ccccc3Sc3ccccc32)C1 (stereo not drawn) | 22µM* | i | 1% | 11%
COc1ccccc1-c1nc(C(=O)NCC2CCCO2)cc2c1[nH]c1ccccc12 (stereo not drawn) | i | u | 20µM* | -12%
COc1ccc(C(=O)C=Cc2ccc3c(c2)OCO3)cc1OC | i | i | 14µM* | -1%
COc1ccc2c(c1)[nH]c1c(Cl)ncnc12 | i | i | 11µM* | u
COc1cc(N(C)C)ccc1/C=C/c1ccnc2ccccc12 | x | x | x | -24%
O=c1cc(O)c2c([nH]1)CCC2 | x | x | x | -11%
O=C(c1ccc(F)cc1)N1CCC(c2nc3ccccc3o2)CC1 | i | i | 29% | x
O=C(c1cc2cc(F)ccc2[nH]1)N1CCCC(Nc2ccc(F)cc2)C1 (stereo not drawn) | i | i | 18µM* | 3%
COc1ccc(C(=O)c2cn(CC(=O)Nc3ccc4c(c3)OCO4)c3ccc(OC)cc3c2=O)cc1 | i | i | 15% | x
C/C(=N\Nc1ccc(F)cc1F)c1ccc(N2CCOCC2)cc1 | i | i | 1% | 18%
COc1ccccc1Cn1c(/C=C/c2ccccc2)nc2ccccc21 | i | x | 20µM* | -29%
COc1ccc(C2c3[nH]c4ccc(OC)cc4c3CCN2C(=O)Nc2ccccc2)cc1 (stereo not drawn) | i | u | 20µM* | x
O=S(=O)(NCCSc1ccc(Cl)cc1)c1ccc(F)cc1 | i | i | 14µM* | 23%
Clc1ccc(N2CCN(c3ncnc4c3nc3n4CCCC3)CC2)cc1 | i | i | u | x
Cc1ccc(SCCNS(=O)(=O)c2ccc(F)cc2)cc1 | i | i | u | 17%
CCOC(=O)N1CCC(NC(=O)c2ccc3c(c2)N(Cc2ccccc2)C(=O)c2ccccc2S3(=O)=O)CC1 | i | u | 23% | x
Cc1ccc2cc3cc(C(=O)N4CCN(C(=O)c5ccco5)CC4)sc3nc2c1 | i | i | 13µM* | -1%
C=CCOC/C=C/C#CCN(Cc1ccc(OC)cc1OC)C(=O)Nc1ccccc1 | x | i | x | x
Cc1cc(C=O)c(C)n1-c1ccc(N2CCCCC2)c([N+](=O)[O-])c1 | i | i | 18µM* | -6%
Cc1ccc(NC2=C(Cl)C(=O)OC2OC(C)C)cc1 (stereo not drawn) | i | i | u | -5%
Nc1ncnc2c1nc(Br)n2C1OC2COP(=O)(O)O[C@@H]2C1O (stereo partly drawn) | x | x | x | -12%
Brc1ccc(Cn2nnc(-c3ccc(N4CCOCC4)cc3)n2)cc1 | x | i | x | x
SMILES | Abeta rescue | FUS yeast rescue | TDP-43 yeast inh | aSyn rescue
CC1=C(C(=O)N(C(C)C)C(C)C)CC(CC(=O)NCC2CCCCC2)C(=O)N1Cc1ccc(C(C)(C)C)cc1 (stereo not drawn) | x | u | 37µM* | x
CC(C)CCN(C)C1CCN(C(=O)Nc2ccccc2)CC1 | x | i | x | x
CN1c2ccccc2SC2C(c3ccccc3)=NOC21 (stereo not drawn) | i | i | 18µM* | 9%
O=C(Nc1ccccc1)C1=C[C@H](c2csc3ccccc23)C[C@H](OCc2ccc(CO)cc2)O1 | i | 11µM* | 16% | 14%
CCOC(=O)[C@]12CCCCC/C=C\1N(CCc1ccc(Cl)cc1)C(=O)[C@H]2CC(=O)N1CCN(C(=O)c2ccco2)CC1 | x | i | x | x
O=C(OC12CCCN(C1)/C(=C/c1cccnc1)C2)C1CCCCC1 (stereo not drawn) | x | i | x | x
Cc1ccc(NC(=O)CSCC(=O)N(C)CCOc2ccc(Cl)cc2)cc1 | i | i | u | 9%
CC(C)c1ccc(NC(=O)c2ccc(F)c(S(=O)(=O)N3CCCC3)c2)cc1 | i | i | -15% | x
CC1(C)NC(=O)N(CCCCOc2ccc(Cl)cc2)C1=O | i | i | -13% | 11%
COC(=O)C12C=C3CC(c4ccc(C)s4)=C3C(=O)N1Cc1[nH]c3ccccc3c1C2 (stereo not drawn) | x | i | x | x
